The list is not random: actives were taken first. Their share in the collection is about 21%.
Pf growth 48h – inhibits P. falciparum growth in the first generation, 48 h | 5.9% of 310,000 active | AID 504832 | P. falciparum luciferase growth in erythrocytes, 48 h | Potency, µM (highest dose often 28.7 µM), for inactives: at the top dose activity change, negative = inhibition, hits mostly inhibitors; note: potency is the fitted concentration of half-maximal effect; % is set by controls: 0 for no effect and ±100 for the full control effect
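Growth was read as firefly luciferase luminescence after a 48 h, 37 C, 5% CO2 exposure of compounds to reporter-bearing P. falciparum cultures (0.1% parasitemia, 2% hematocrit final) in Albumax-supplemented RPMI 1640.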
Giardia FBPA inh – inhibitors of Giardia lamblia fructose-1,6-bisphosphate aldolase; purified Giardia FBPA; AID 2451; A8B2U2; Potency, µM (top dose mostly 59.6 µM), for the others: top-dose activity, negative = inhibition, most hits filed as inhibitors; 0.71% of 290,000 active; note: potency is the fitted concentration of half-maximal effect; % is set by controls: 0 for no effect and ±100 for the full control effect; nearly all actives have a fitted effect of over 55% in size
Target sequence (A8B2U2 whole entry, looked up): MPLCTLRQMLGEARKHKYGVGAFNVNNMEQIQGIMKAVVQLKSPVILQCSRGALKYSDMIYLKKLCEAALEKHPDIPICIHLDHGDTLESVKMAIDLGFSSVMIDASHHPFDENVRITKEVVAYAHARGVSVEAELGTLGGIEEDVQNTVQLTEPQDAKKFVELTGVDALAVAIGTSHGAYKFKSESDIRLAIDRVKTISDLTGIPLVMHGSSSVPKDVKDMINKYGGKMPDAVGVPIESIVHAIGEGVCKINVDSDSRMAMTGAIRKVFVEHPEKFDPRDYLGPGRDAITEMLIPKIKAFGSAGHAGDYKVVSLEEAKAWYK
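40 nM FBPA preincubated 10 min at RT with compound (up to 57.5 uM final), then substrate plus GAPDH/TPI/NAD/arsenate coupling and diaphorase/resazurin added. Fluorescence read after 20 min at RT, 525/598 nm.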
Cycloheximide cs – affects cycloheximide protein synthesis inhibition readout, counter-screen; 12% of 300,000 active; cell reporter, cycloheximide protein synthesis inhibition counterscreen; max response, %; in the data active = max response mostly above about 13%, no sharp cut-off; inactive = mostly below about 14%; note: read at 38.3 µM for the half of the compounds with a filed dose; 0% is about no effect
Shiga toxin inh – blocks Shiga toxin action in Vero cells; inhibition, % at 38.7 µM; 9.2% of 290,000 active; Vero cells, Shiga toxin protein synthesis inhibition reporter; AID 2315; in the data active = inhibition mostly above about 28%, no sharp cut-off; inactive = mostly below about 43%; note: 0% is about no effect
NS1 function inh – inhibitors of influenza NS1 protein function; Potency, µM (highest dose often 46.1 µM), for inactives: at the top dose activity, positive = more growth; 0.4% of 270,000 active; calls by dose curve; note: potency is the fitted concentration of half-maximal effect; actives are rising curves; nearly all actives have a fitted effect of over 50% in size
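OD600 was taken as the measure of yeast growth restored by compound in an NS1-expressing S. cerevisiae strain. Cells had been washed out of glucose medium and diluted 1:100 into galactose -URA medium, pH 6.0.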
Pf growth 96h – P. falciparum growth inhibition at 96 hours; P. falciparum luciferase reporter growth, 96 h; Potency, µM (top dose mostly 28.7 µM), for inactives: top-dose activity change, negative = inhibition, most hits filed as inhibitors; 6.9% of 320,000 active; AID 504834; note: potency is the fitted concentration of half-maximal effect; % is set by controls: 0 for no effect and ±100 for the full control effect
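Cell-based qHTS: luciferase-tagged P. falciparum in erythrocytes (2% hematocrit, 0.05% parasitemia final) incubated with compounds for 96 hours, 37 C, 5% CO2; luciferase detection reagent then added and luminescence measured.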
Numbers without * were called inactive; ? = inconclusive; nt = no result shown; + = active, no number; [ ] = dose if it differs, or a comment. Unless noted, calls come from the whole dose curve; as a rule, active = well fitted curve in the direction sought with a large enough effect; inconclusive = small, poorly fitted or top-dose-only effect, or another doubt; inactive = no such curve, though single readings can be large; an effect the other way counts as inactive or inconclusive.

SMILES	Pf growth 48h	Giardia FBPA inh	Cycloheximide cs	Shiga toxin inh	NS1 function inh	Pf growth 96h
O=C(CNC(=O)c1ccc(F)cc1)N/N=C/c1cc(Br)ccc1OCc1ccccc1	2.2%	-10.3%	1.3	10.4	?	?
CC(C)CCOc1ccc(/C=N/N2C(=O)CSC2=S)cc1	13.4%	nt	-3.4	-13.3	-3.5%	51.4%
O=C(Nc1ccc(F)cc1)N1CCN(C(=O)C2CCCO2)CC1 (stereo unspecified)	3.0%	nt	-2.2	-5.1	0.4%	22.5%
CC(=NC1CC1)c1c(-c2ccccc2)[nH]n(-c2nc3ccccc3s2)c1=O	nt	5.5%	22.8	36.2	2.4%	6.8%
CC(C)(C)SCCNC(=O)c1ccc(CN2CCc3ccccc3C2)cc1	-37.2%	-6.9%	44.0*	53.5*	0.1%	-3.3%
Cc1cc(C)cc(Nc2ncnc3nc[nH]c23)c1	-11.0%	-0.2%	17.0	40.5*	-2.5%	?
CC(C)[C@H](NC(=O)c1ccc(F)cc1)C(=O)N(C)Cc1cccs1	-25.9%	nt	nt	nt	nt	-30.8%
COc1cccc(-c2nc(NCc3cnc(C)cn3)c3ccccc3n2)c1	nt	-2.7%	nt	nt	nt	nt
O=C(NC1CCSc2ccccc21)c1ccc(C(F)(F)F)cc1 (stereo unspecified)	-16.4%	-2.0%	-3.3	13.9	3.8%	?
CCN(c1ccccc1)S(=O)(=O)c1ccc(Cl)c(NC(=O)COC(=O)c2cc(O)c3ccccc3c2O)c1	13.1µM*	5µM*	11.8*	36.1*	-40.1%	11.7µM*
O=C(CN1C(=O)c2ccccc2S1(=O)=O)c1ccc2c(c1)OCCO2	?	7.0%	-4.5	-20.0	4.2%	-18.7%
Oc1nc(Nc2ccc(F)cc2)sc1/C=C1\C=Nc2ccccc21	13.1µM*	-2.2%	18.8	28.9	1.6%	?
COc1cc(C(F)(F)F)nc(-c2ccccn2)n1	0.0%	-1.0%	-2.4	-6.0	1.3%	50.4%
CN1CCN(C(=O)c2cc3nc(-c4ccc(Cl)cc4)cc(C(F)(F)F)n3n2)CC1	nt	1.6%	-2.2	-10.8	6.1%	4.0%
O=C(NCc1ccc(Cl)cc1)C(=O)NCC1OCCN1S(=O)(=O)c1cc(F)ccc1F (stereo unspecified)	1.2%	nt	-4.9	-11.1	14.2%	?
CC(=O)c1ccc(OCc2cc(C(=O)N(C)Cc3ccccn3)no2)cc1	7.4%	nt	62.2*	52.0*	-0.2%	10.4µM*
Cc1ccc(N(CCC#N)C(=O)CCl)cc1C	9.28µM*	-4.0%	9.0	7.8	-11.4%	?
Cc1ccc(-c2csc(NC(=O)N3CCOCC3)n2)cc1	31.9%	-6.8%	37.8*	110.8*	-4.2%	2.8%
CC(=O)NNc1ncnc2c1cnn2-c1ccc(C)c(C)c1	210.5%	-0.7%	56.2*	64.7*	nt	?
CC(=O)NNc1nc(-c2ccc(NC(C)=O)cc2)cs1	29.9%	-10.3%	2.7	10.6	?	-12.1%
Nc1ccc(-c2nc3ccc(N)cc3s2)cc1	52.3%	4.8%	13.7*	29.7	-42.8%	300.1%
COc1ccc(CC(=O)NCc2n[nH]c(=S)n2-c2ccccc2OC)cc1	-2.2%	-18.9%	2.3	17.7	nt	-16.3%
Cc1cccc(S(=O)(=O)N2CCN(Cc3ccc4c(c3)OCO4)CC2)c1	16.1%	-2.9%	-2.6	-8.6	6.7%	0.738µM*
CC(=O)C1=C(C)N(Cc2ccco2)C(=O)N[C@@H]1c1ccccc1	nt	0.2%	nt	nt	nt	nt
O=C(COc1ccc(Br)cc1Br)NC(=O)NC1CCCC1	126.9%	-1.5%	59.2*	141.9*	nt	130.2%
SMILES	Pf growth 48h	Giardia FBPA inh	Cycloheximide cs	Shiga toxin inh	NS1 function inh	Pf growth 96h
CCn1c(SCC(=O)Nc2ccc3[nH]c(=O)[nH]c3c2)nc2ccccc21	17.4%	nt	nt	nt	nt	-15.8%
COc1ccc2cc(C(=O)C3CCCN(C(=O)/C=C/c4ccccn4)C3)ccc2c1 (stereo unspecified)	-0.7%	-4.6%	1.0	-6.3	3.6%	?
c1cnn(-c2nc(N3CCOCC3)nc(N3CCOCC3)n2)c1	-14.5%	1.7%	-3.7	-29.7	-0.6%	-28.8%
COc1ccc(OC)c(NC(=O)CCNS(=O)(=O)c2cc(Br)cnc2N)c1	-3.6%	nt	-3.1	-6.9	6.4%	-5.9%
CCN(CC)CCCn1c2c(c(SCC(=O)Nc3ccc4c(c3)OCCO4)nc1=O)CCC2	-3.0%	nt	nt	nt	nt	?
c1ccc(CNc2ncnc3ccccc23)cc1	?	0.3%	-2.0	-8.6	-9.3%	-8.5%
COC(=O)c1ccc(Oc2cc(C)nc(NCc3ccccc3)n2)cc1	?	-10.6%	-4.7	-7.5	-8.1%	10.4µM*
Cc1cc(C)cc(NC(=O)c2sc3nc4n(c(=O)c3c2C)CCC4)c1	17.8%	2.7%	17.3	2.1	4.2%	11.0%
C=CCn1c(NCc2ccc3c(c2)OCO3)nc2ccccc21	?	-0.9%	33.0*	+	-7.7%	?
Cc1ccnc(NC(=O)CCCc2ccccc2)c1	125.5%	-1.8%	57.9*	74.4*	-9.0%	24.7%
COc1ccc(Nc2ccc(S(=O)(=O)N3CCCCC3)cc2[N+](=O)[O-])cc1OC	?	-5.2%	-2.7	-4.9	?	13.1µM*
Cc1ccc(Cl)cc1N1CCN(Cc2cc3c(cc2O)CCC3)CC1	nt	6.6%	-1.1	-15.0	7.2%	0.147µM*
CCOC(=O)c1ccccc1O	1.0%	nt	nt	nt	nt	-15.4%
CCOc1ccc(C(CC(=O)O)NC(=O)C(CC)c2ccccc2)cc1 (stereo unspecified)	-0.2%	3.5%	3.1	-4.2	3.2%	-0.2%
COc1cccc(NC(=O)Nc2cccs2)c1	?	-22.4%	24.2*	40.7	17.4%	3.0%
COc1ccc(NC(=O)n2ncc3c(C)cccc32)cc1	113.9%	-8.2%	58.7*	127.9*	-2.7%	24.2%
N[C@@H](Cc1ccccc1)C(=O)N1CCC(C(=O)NCC(=O)NCC(=O)O)CC1	2.2%	-16.9%	-2.7	-2.8	4.6%	7.7%
Cc1ccc(NC(=O)CCS(=O)(=O)c2ccccc2)cc1S(=O)(=O)N1CCOCC1	-19.8%	3.3%	-2.0	9.5	nt	?
COC(=O)[C@H](COC(C)(C)C)NC(=O)O[C@@H]1C(=O)c2ccc(OC)cc2O[C@H]1c1cccc(C(F)(F)F)c1	nt	-0.4%	nt	nt	nt	nt
Cc1cc(Cl)ccc1OCCCC(=O)N1CCN(C(=O)c2ccco2)CC1	-4.1%	2.8%	-0.4	19.3	-10.4%	?
Oc1ccc(CNc2ccc(F)cc2)c2cccnc12	?	-0.2%	0.8	62.1	-45.7%	?
CCN(CC)CCNc1ccc(CO)c2sc3ccccc3c(=O)c12	3.7µM*	-4.5%	-3.0	-14.8	-6.9%	2.94µM*
COc1ccccc1/C=C/C(=O)N1CCC(c2ccccc2)C1 (stereo unspecified)	89.3%	-1.8%	52.5*	71.3*	1.1%	79.7%
CC/C(Cc1ccccc1)=N\NC(=O)c1cc(C)oc1C	12.5%	-0.6%	-2.0	1.1	1.4%	-19.8%
Cc1cccc(NC(=O)CCCc2ccccc2)c1C	8.9%	-0.7%	23.3*	32.4*	8.7%	34.9%

Source: PubChem
